# Results reported in paper PMC11006913.
# Numbering of substitutions follows the chain as printed.
# Experiments:
# Assay in all cases: PBM; 200 nM protein, PBS
# Details in all cases: dsDNA, one strand shown
# HOXB9 [1] = target: HOXB9 (Homo sapiens, UniProt P17482 171-250, T197M)
# HOXC9 [2] = target: HOXC9 (Homo sapiens, UniProt P31274 178-260, K195R)
# HOXA7 [3] = target: HOXA7 (Homo sapiens, UniProt P31268 116-202)
# HOXC10 [4] = target: HOXC10 (Homo sapiens, UniProt Q9NYD6 254-340)
# HOXB9 [5] = target: HOXB9 (Homo sapiens, UniProt P17482 171-250)
# Sequence of HOXB9 (Homo sapiens, UniProt P17482 171-250) (P17482 171-250): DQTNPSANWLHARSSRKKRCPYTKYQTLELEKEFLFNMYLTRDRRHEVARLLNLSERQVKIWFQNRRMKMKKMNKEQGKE
# HOXC9 [6] = target: HOXC9 (Homo sapiens, UniProt P31274 178-260)
# Sequence of HOXC9 (Homo sapiens, UniProt P31274 178-260) (P31274 178-260): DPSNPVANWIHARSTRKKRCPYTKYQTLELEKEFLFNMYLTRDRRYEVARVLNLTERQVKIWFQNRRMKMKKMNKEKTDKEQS
# HOXD13 [7] = target: HOXD13 (Homo sapiens, UniProt P35453 263-343, T313R)
# Sequence of HOXD13 (Homo sapiens, UniProt P35453 263-343, T313R) (P35453 263-343 T313R): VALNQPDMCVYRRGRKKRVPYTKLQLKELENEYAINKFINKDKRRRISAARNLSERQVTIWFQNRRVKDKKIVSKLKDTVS
# HOXC9 [8] = target: HOXC9 (Homo sapiens, UniProt P31274 178-260, R193K)
# Sequence of HOXC9 (Homo sapiens, UniProt P31274 178-260, R193K) (P31274 178-260 R193K): as the sequence (P31274 178-260) above, with R16K counted along it
# HOXD13 [9] = target: HOXD13 (Homo sapiens, UniProt P35453 263-343)
# Sequence of HOXD13 (Homo sapiens, UniProt P35453 263-343) (P35453 263-343): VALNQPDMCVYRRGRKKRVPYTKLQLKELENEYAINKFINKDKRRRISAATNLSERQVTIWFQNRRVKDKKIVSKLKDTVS
# HOXC10 [10] = target: HOXC10 (Homo sapiens, UniProt Q9NYD6 254-340, K271E)
# Sequence of HOXC10 (Homo sapiens, UniProt Q9NYD6 254-340, K271E) (Q9NYD6 254-340 K271E): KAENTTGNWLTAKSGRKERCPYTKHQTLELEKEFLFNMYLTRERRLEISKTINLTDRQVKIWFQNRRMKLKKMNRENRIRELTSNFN
# HOXD13 [11] = target: HOXD13 (Homo sapiens, UniProt P35453 263-343, T313A)
# Sequence of HOXD13 (Homo sapiens, UniProt P35453 263-343, T313A) (P35453 263-343 T313A): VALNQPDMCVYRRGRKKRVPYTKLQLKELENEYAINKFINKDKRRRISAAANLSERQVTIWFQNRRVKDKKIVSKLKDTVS
# HOXB9 [12] = target: HOXB9 (Homo sapiens, UniProt P17482 171-250, R186Q)
# Sequence of HOXB9 (Homo sapiens, UniProt P17482 171-250, R186Q) (P17482 171-250 R186Q): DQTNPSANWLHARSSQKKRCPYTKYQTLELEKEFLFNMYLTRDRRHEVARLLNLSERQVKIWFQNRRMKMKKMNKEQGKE
# HOXC9 [13] = target: HOXC9 (Homo sapiens, UniProt P31274 178-260, R222W)
# Sequence of HOXC9 (Homo sapiens, UniProt P31274 178-260, R222W) (P31274 178-260 R222W): as the sequence (P31274 178-260) above, with R45W counted along it
# HOXA7 [14] = target: HOXA7 (Homo sapiens, UniProt P31268 116-202, W177C)
# Sequence of HOXA7 (Homo sapiens, UniProt P31268 116-202, W177C) (P31268 116-202 W177C): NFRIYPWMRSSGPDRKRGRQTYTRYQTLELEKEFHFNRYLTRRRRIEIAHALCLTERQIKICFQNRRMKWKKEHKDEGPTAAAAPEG
# VENTX [15] = target: T1, VENTX (Homo sapiens, UniProt O95231 78-163, R121Q)
# T1 sequence: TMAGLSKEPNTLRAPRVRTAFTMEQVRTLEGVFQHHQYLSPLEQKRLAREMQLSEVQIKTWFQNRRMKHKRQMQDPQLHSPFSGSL
# VENTX [16] = target: T2, VENTX (Homo sapiens, UniProt O95231 78-163)
# T2 sequence: T1 sequence with Q44R
# VENTX [17] = target: T3, VENTX (Homo sapiens, UniProt O95231 78-163, Y115F)
# T3 sequence: T1 sequence with Y38F, Q44R
# CRX = CRX (Homo sapiens, UniProt O43186 26-111, R41L)
# Sequence of CRX (O43186 26-111 R41L): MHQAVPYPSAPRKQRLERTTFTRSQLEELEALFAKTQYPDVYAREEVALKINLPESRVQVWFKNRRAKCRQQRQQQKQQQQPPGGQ
# HOXB6 [18] = target: HOXB6 (Homo sapiens, UniProt P17509 132-218, K202E)
# Sequence of HOXB6 (Homo sapiens, UniProt P17509 132-218, K202E) (P17509 132-218 K202E): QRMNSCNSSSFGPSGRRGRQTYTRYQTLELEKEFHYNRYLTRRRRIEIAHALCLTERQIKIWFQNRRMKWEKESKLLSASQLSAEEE
# HOXB6 [19] = target: HOXB6 (Homo sapiens, UniProt P17509 132-218)
# Sequence of HOXB6 (Homo sapiens, UniProt P17509 132-218) (P17509 132-218): as the sequence (P17509 132-218 K202E) above, with E71K counted along it
# VAX1 [20] = target: VAX1 (Homo sapiens, UniProt Q5SQQ9 86-172)
# Sequence of VAX1 (Homo sapiens, UniProt Q5SQQ9 86-172) (Q5SQQ9 86-172): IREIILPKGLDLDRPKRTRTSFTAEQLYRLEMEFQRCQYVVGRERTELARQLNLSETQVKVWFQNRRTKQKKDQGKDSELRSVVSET
# VAX1 [21] = target: VAX1 (Homo sapiens, UniProt Q5SQQ9 86-172, T142I)
# Sequence of VAX1 (Homo sapiens, UniProt Q5SQQ9 86-172, T142I) (Q5SQQ9 86-172 T142I): as the sequence (Q5SQQ9 86-172) above, with T57I counted along it
# VAX1 [22] = target: VAX1 (Homo sapiens, UniProt Q5SQQ9 86-172, K157R)
# Sequence of VAX1 (Homo sapiens, UniProt Q5SQQ9 86-172, K157R) (Q5SQQ9 86-172 K157R): as the sequence (Q5SQQ9 86-172) above, with K72R counted along it
# ALX4 = ALX4 (Homo sapiens, UniProt Q9H161 200-286, Q225E)
# Sequence of ALX4 (Q9H161 200-286 Q225E): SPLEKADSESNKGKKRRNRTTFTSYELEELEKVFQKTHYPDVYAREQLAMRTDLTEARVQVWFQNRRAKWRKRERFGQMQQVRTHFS
# HOXA4 = HOXA4 (Homo sapiens, UniProt Q00056 201-287, W262F)
# Sequence of HOXA4 (Q00056 201-287 W262F): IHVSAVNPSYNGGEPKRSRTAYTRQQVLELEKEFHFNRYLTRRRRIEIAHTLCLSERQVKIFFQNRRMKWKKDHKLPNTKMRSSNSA
# Sequence of HOXC9 (Homo sapiens, UniProt P31274 178-260, K195R) (P31274 178-260 K195R): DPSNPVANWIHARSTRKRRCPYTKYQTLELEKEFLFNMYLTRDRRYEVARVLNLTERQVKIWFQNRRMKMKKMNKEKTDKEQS
# Sequence of HOXB9 (Homo sapiens, UniProt P17482 171-250, T197M) (P17482 171-250 T197M): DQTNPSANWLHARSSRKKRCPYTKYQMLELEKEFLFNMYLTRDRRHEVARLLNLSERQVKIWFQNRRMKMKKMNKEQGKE
# Sequence of HOXC10 (Homo sapiens, UniProt Q9NYD6 254-340) (Q9NYD6 254-340): as the sequence (Q9NYD6 254-340 K271E) above, with E18K counted along it
# Sequence of HOXA7 (Homo sapiens, UniProt P31268 116-202) (P31268 116-202): as the sequence (P31268 116-202 W177C) above, with C62W counted along it
sequence,measurement,setting,value
CCCATAAA,binding signal,HOXB9 [1],"9.63 upbm affinity estimate (log intensity, higher = more binding, comparable within an allelic series)"
same,binding signal,HOXC9 [2],"12.8 upbm affinity estimate (log intensity, higher = more binding, comparable within an allelic series)"
same,binding signal,HOXA7 [3],"10.4 upbm affinity estimate (log intensity, higher = more binding, comparable within an allelic series)"
same,binding signal,HOXC10 [4],"12.5 upbm affinity estimate (log intensity, higher = more binding, comparable within an allelic series)"
same,binding signal,HOXB9 [5],"12.2 upbm affinity estimate (log intensity, higher = more binding, comparable within an allelic series)"
same,binding signal,HOXC9 [6],"13 upbm affinity estimate (log intensity, higher = more binding, comparable within an allelic series)"
same,binding signal,HOXD13 [7],"11 upbm affinity estimate (log intensity, higher = more binding, comparable within an allelic series)"
same,binding signal,HOXC9 [8],"12.8 upbm affinity estimate (log intensity, higher = more binding, comparable within an allelic series)"
same,binding signal,HOXD13 [9],"12.3 upbm affinity estimate (log intensity, higher = more binding, comparable within an allelic series)"
same,binding signal,HOXC10 [10],"11.9 upbm affinity estimate (log intensity, higher = more binding, comparable within an allelic series)"
same,binding signal,HOXD13 [11],"12 upbm affinity estimate (log intensity, higher = more binding, comparable within an allelic series)"
same,binding signal,HOXB9 [12],"12 upbm affinity estimate (log intensity, higher = more binding, comparable within an allelic series)"
same,binding signal,HOXC9 [13],"11.2 upbm affinity estimate (log intensity, higher = more binding, comparable within an allelic series)"
same,binding signal,HOXA7 [14],"8.63 upbm affinity estimate (log intensity, higher = more binding, comparable within an allelic series)"
CCTAATCG,binding signal,VENTX [15],"11.4 upbm affinity estimate (log intensity, higher = more binding, comparable within an allelic series)"
same,binding signal,VENTX [16],"12.5 upbm affinity estimate (log intensity, higher = more binding, comparable within an allelic series)"
same,binding signal,VENTX [17],"11.3 upbm affinity estimate (log intensity, higher = more binding, comparable within an allelic series)"
same,binding signal,CRX,"10.8 upbm affinity estimate (log intensity, higher = more binding, comparable within an allelic series)"
GTAATAAA,binding signal,HOXB9 [1],"10.1 upbm affinity estimate (log intensity, higher = more binding, comparable within an allelic series)"
same,binding signal,HOXC9 [2],"13.2 upbm affinity estimate (log intensity, higher = more binding, comparable within an allelic series)"
same,binding signal,HOXA7 [3],"11.4 upbm affinity estimate (log intensity, higher = more binding, comparable within an allelic series)"
same,binding signal,HOXC10 [4],"13 upbm affinity estimate (log intensity, higher = more binding, comparable within an allelic series)"
same,binding signal,HOXB6 [18],"9.9 upbm affinity estimate (log intensity, higher = more binding, comparable within an allelic series)"
same,binding signal,HOXB9 [5],"12.6 upbm affinity estimate (log intensity, higher = more binding, comparable within an allelic series)"
same,binding signal,HOXC9 [6],"13.3 upbm affinity estimate (log intensity, higher = more binding, comparable within an allelic series)"
same,binding signal,HOXD13 [7],"11 upbm affinity estimate (log intensity, higher = more binding, comparable within an allelic series)"
same,binding signal,HOXC9 [8],"13.2 upbm affinity estimate (log intensity, higher = more binding, comparable within an allelic series)"
same,binding signal,HOXD13 [9],"12.1 upbm affinity estimate (log intensity, higher = more binding, comparable within an allelic series)"
same,binding signal,HOXC10 [10],"12.6 upbm affinity estimate (log intensity, higher = more binding, comparable within an allelic series)"
same,binding signal,HOXD13 [11],"11.9 upbm affinity estimate (log intensity, higher = more binding, comparable within an allelic series)"
same,binding signal,HOXB9 [12],"12.3 upbm affinity estimate (log intensity, higher = more binding, comparable within an allelic series)"
same,binding signal,HOXC9 [13],"11.4 upbm affinity estimate (log intensity, higher = more binding, comparable within an allelic series)"
same,binding signal,HOXA7 [14],"8.79 upbm affinity estimate (log intensity, higher = more binding, comparable within an allelic series)"
same,binding signal,HOXB6 [19],"11.8 upbm affinity estimate (log intensity, higher = more binding, comparable within an allelic series)"
CCCATTAG,binding signal,VENTX [15],"12.1 upbm affinity estimate (log intensity, higher = more binding, comparable within an allelic series)"
same,binding signal,VENTX [16],"13 upbm affinity estimate (log intensity, higher = more binding, comparable within an allelic series)"
same,binding signal,VENTX [17],"11.9 upbm affinity estimate (log intensity, higher = more binding, comparable within an allelic series)"
same,binding signal,VAX1 [20],"12.6 upbm affinity estimate (log intensity, higher = more binding, comparable within an allelic series)"
same,binding signal,VAX1 [21],"12 upbm affinity estimate (log intensity, higher = more binding, comparable within an allelic series)"
same,binding signal,VAX1 [22],"12.3 upbm affinity estimate (log intensity, higher = more binding, comparable within an allelic series)"
GCAATAAA,binding signal,HOXB9 [1],"10 upbm affinity estimate (log intensity, higher = more binding, comparable within an allelic series)"
same,binding signal,HOXC9 [2],"13.2 upbm affinity estimate (log intensity, higher = more binding, comparable within an allelic series)"
same,binding signal,HOXA7 [3],"11.2 upbm affinity estimate (log intensity, higher = more binding, comparable within an allelic series)"
same,binding signal,HOXC10 [4],"12.8 upbm affinity estimate (log intensity, higher = more binding, comparable within an allelic series)"
same,binding signal,HOXB6 [18],"9.94 upbm affinity estimate (log intensity, higher = more binding, comparable within an allelic series)"
same,binding signal,ALX4,"10.5 upbm affinity estimate (log intensity, higher = more binding, comparable within an allelic series)"
same,binding signal,HOXB9 [5],"12.6 upbm affinity estimate (log intensity, higher = more binding, comparable within an allelic series)"
same,binding signal,HOXC9 [6],"13.3 upbm affinity estimate (log intensity, higher = more binding, comparable within an allelic series)"
same,binding signal,HOXD13 [7],"11 upbm affinity estimate (log intensity, higher = more binding, comparable within an allelic series)"
same,binding signal,HOXC9 [8],"13.1 upbm affinity estimate (log intensity, higher = more binding, comparable within an allelic series)"
same,binding signal,HOXD13 [9],"12.3 upbm affinity estimate (log intensity, higher = more binding, comparable within an allelic series)"
same,binding signal,HOXC10 [10],"12.3 upbm affinity estimate (log intensity, higher = more binding, comparable within an allelic series)"
same,binding signal,HOXD13 [11],"12.1 upbm affinity estimate (log intensity, higher = more binding, comparable within an allelic series)"
same,binding signal,HOXB9 [12],"12.3 upbm affinity estimate (log intensity, higher = more binding, comparable within an allelic series)"
same,binding signal,HOXC9 [13],"11.4 upbm affinity estimate (log intensity, higher = more binding, comparable within an allelic series)"
same,binding signal,HOXA7 [14],"8.8 upbm affinity estimate (log intensity, higher = more binding, comparable within an allelic series)"
same,binding signal,HOXB6 [19],"11.7 upbm affinity estimate (log intensity, higher = more binding, comparable within an allelic series)"
TAATCGGA,binding signal,VENTX [15],"10.4 upbm affinity estimate (log intensity, higher = more binding, comparable within an allelic series)"
same,binding signal,VENTX [17],"10.6 upbm affinity estimate (log intensity, higher = more binding, comparable within an allelic series)"
CCATTAAA,binding signal,HOXB9 [1],"10.1 upbm affinity estimate (log intensity, higher = more binding, comparable within an allelic series)"
same,binding signal,HOXC9 [2],"13 upbm affinity estimate (log intensity, higher = more binding, comparable within an allelic series)"
same,binding signal,HOXA7 [3],"11.5 upbm affinity estimate (log intensity, higher = more binding, comparable within an allelic series)"
same,binding signal,HOXC10 [4],"12.5 upbm affinity estimate (log intensity, higher = more binding, comparable within an allelic series)"
same,binding signal,HOXB6 [18],"9.87 upbm affinity estimate (log intensity, higher = more binding, comparable within an allelic series)"
same,binding signal,HOXB9 [5],"12.4 upbm affinity estimate (log intensity, higher = more binding, comparable within an allelic series)"
same,binding signal,HOXC9 [6],"13.1 upbm affinity estimate (log intensity, higher = more binding, comparable within an allelic series)"
same,binding signal,HOXD13 [7],"10.6 upbm affinity estimate (log intensity, higher = more binding, comparable within an allelic series)"
same,binding signal,HOXC9 [8],"13 upbm affinity estimate (log intensity, higher = more binding, comparable within an allelic series)"
same,binding signal,HOXD13 [9],"11.9 upbm affinity estimate (log intensity, higher = more binding, comparable within an allelic series)"
same,binding signal,HOXC10 [10],"12.2 upbm affinity estimate (log intensity, higher = more binding, comparable within an allelic series)"
same,binding signal,VAX1 [20],"12.2 upbm affinity estimate (log intensity, higher = more binding, comparable within an allelic series)"
same,binding signal,HOXD13 [11],"11.6 upbm affinity estimate (log intensity, higher = more binding, comparable within an allelic series)"
same,binding signal,HOXB9 [12],"12.2 upbm affinity estimate (log intensity, higher = more binding, comparable within an allelic series)"
same,binding signal,HOXC9 [13],"11.1 upbm affinity estimate (log intensity, higher = more binding, comparable within an allelic series)"
same,binding signal,VAX1 [21],"11.9 upbm affinity estimate (log intensity, higher = more binding, comparable within an allelic series)"
same,binding signal,HOXA7 [14],"8.59 upbm affinity estimate (log intensity, higher = more binding, comparable within an allelic series)"
same,binding signal,HOXA4,"10.9 upbm affinity estimate (log intensity, higher = more binding, comparable within an allelic series)"
same,binding signal,VAX1 [22],"11.8 upbm affinity estimate (log intensity, higher = more binding, comparable within an allelic series)"
same,binding signal,HOXB6 [19],"12 upbm affinity estimate (log intensity, higher = more binding, comparable within an allelic series)"
